Screening results (PubChem)
C diff HTS = C. difficile growth inhibitors, primary screen, HTS. Clostridium difficile clinical isolate growth, OD600, 24 h; hits give low values. growth activity, negative = inhibition, % at 16 µg/mL (by protocol). 86,000 compounds, 0.25% hits. AID 1259249, 2017;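 active = mean growth activity at or below -80% and every replicate also at or below -80%; inconclusive = mean at or below -80% but some replicate above -80%; inactive = mean growth activity above -80%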
T cruzi growth-1 = T. cruzi intracellular proliferation inhibitors, primary screen, cell-based, beta-gal Tulahuen parasites, NIH3T3 host, luminescence | T. cruzi beta-gal in NIH3T3, GalScreen luminescence, 90 h | inhibition, % at 8.34 µM | 77,000 compounds, 5.9% hits | AID 624255, 2012;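 active = mean inhibition above about 93%, with at least 55% of replicates each passing it, limit read from the data, passing the limit was not always enough; inconclusive = only one of those two conditions holds; inactive = neither condition holds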
Pf Dd2 growth = P. falciparum Dd2 growth inhibitors, primary screen, SYBR Green fluorescence, single dose replicates. 72 h; hits give low values. activity change, % at 10 µM. 94,000 compounds, 2.3% hits; in the data active = activity change below about -80%; inconclusive = no clear call, values can overlap the other calls
T cruzi growth-2 = T. cruzi intracellular proliferation inhibitors, confirmation, cell-based, NIH3T3 host, beta-gal parasite, luminescence, cherry-pick | shares compounds with T cruzi growth-1 | T. cruzi beta-gal in NIH3T3, GalScreen luminescence, 90 h | inhibition, % at 8.35 µM | 5,600 compounds, 72% hits;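 active = mean replicate inhibition above about 95% and at least 55% of replicates individually reaching it, limit read from the data; inconclusive = only one of the two criteria is met; inactive = neither criterion is met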
T cruzi growth-3 = inhibitors of intracellular T. cruzi replication, confirmation, NIH3T3 host cells, beta-gal parasites, cherry-pick, set 2; shares compounds with T cruzi growth-1; T. cruzi beta-gal in NIH3T3, GalScreen luminescence, 90 h; inhibition, % at 2.09 µM; 5,600 compounds, 21% hits; AID 651740, 2012;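 active = mean inhibition above about 95%, with at least 55% of replicates also reaching it, limit read from the data; inconclusive = meets just one of the two conditions; inactive = meets neither condition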
NIH3T3 tox = cytotoxicity in mouse NIH/3T3 fibroblasts, confirmation, cytotoxicity control for T. cruzi proliferation inhibitor project, cell-based, cherry-pick, single point. shares compounds with T cruzi growth-1. NIH/3T3 viability, CellTiter-Glo ATP luminescence, 90 h. cytotoxicity (signal decrease), % at 8.35 µM. 5,600 compounds, 14% hits. AID 651742, 2012;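 active = mean signal decrease across replicates above about 35% based on untreated-well scatter, with enough replicates individually passing, limit read from the data; inconclusive = no rule stated though some were filed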
NIH3T3 tox 2 = NIH/3T3 fibroblast cytotoxicity, confirmation, cytotoxicity control, cell-based, cherry-pick, single point, set 2; shares compounds with T cruzi growth-1; NIH/3T3 viability, CellTiter-Glo ATP luminescence, 90 h; inhibition, % at 24.9 µM; 5,600 compounds, 56% hits; AID 651744, 2012;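 active = mean loss of cell viability signal at or above a set limit, and enough replicates individually reaching it; inconclusive = meets only the mean limit or only the replicate share; inactive = meets neither condition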
A number is an active result; 0 = inactive; ? = inconclusive; - = not tested or not shown. Compounds with a hit are over-represented: about 6.7% of the library has one in this group of screens.

SMILES | C diff HTS | T cruzi growth-1 | Pf Dd2 growth | T cruzi growth-2 | T cruzi growth-3 | NIH3T3 tox | NIH3T3 tox 2
C[C@@H]1CCCCO[C@H](CN(C)C(=O)Nc2ccccc2)[C@@H](C)CN([C@H](C)CO)C(=O)c2cc(NC(=O)Cc3ccccc3)ccc2O1 | - | 0 | 0 | - | - | - | -
C[C@@H]1CCCCO[C@H](CN(C)C(=O)Nc2ccccc2)[C@H](C)CN([C@@H](C)CO)C(=O)c2cc(NC(=O)Nc3ccc(C(F)(F)F)cc3)ccc2O1 | 0 | - | 0 | - | - | - | -
O=C(CC1CC1)N[C@H]1CC[C@@H](CCNS(=O)(=O)c2ccc(F)cc2)O[C@H]1CO | 0 | 0 | 0 | - | - | - | -
CN(C)C(=O)[C@@H]1[C@@H](CO)[C@@H]2Cn3c(cccc3=O)[C@H]1N2C(=O)c1ccccc1 | 0 | 0 | 0 | - | - | - | -
CCCNC(=O)[C@H]1[C@H](CO)[C@H]2Cn3c(cccc3=O)[C@@H]1N2CCC(F)(F)F | 0 | 0 | - | - | - | - | -
C[C@H]1CCCCO[C@@H](CN(C)Cc2ccc(C(F)(F)F)cc2)[C@@H](C)CN([C@@H](C)CO)C(=O)c2cc(NS(=O)(=O)c3ccc(Cl)cc3)ccc2O1 | 0 | 0 | 0 | - | - | - | -
O=C(Nc1ccc(C(F)(F)F)cc1)N1[C@@H]2CNC[C@H]1C2c1ccc(-c2cccnc2)cc1 (some centres undefined) | 0 | - | 0 | - | - | - | -
Cc1noc(C)c1S(=O)(=O)N(C)C[C@@H]1OCCCC[C@H](C)Oc2ccc(NC(=O)Nc3cccc4ccccc34)cc2C(=O)N([C@H](C)CO)C[C@@H]1C | 0 | 109 | 0 | 98 | 0 | 74 | 77
Cc1cccc(-c2ccc([C@@H]3[C@@H](CO)N4CCCCN(C(=O)c5ccc6c(c5)OCO6)C[C@H]34)cc2)c1 | 0 | 106 | 0 | 104 | 0 | 0 | 103
C[C@@H]1CN([C@@H](C)CO)S(=O)(=O)c2ccc(C#CC(C)(C)O)cc2O[C@H]1CN(C)C(=O)C1CC1 | - | 101.7 | 0 | 0 | 0 | 0 | 47.2
COc1ccc(S(=O)(=O)Nc2cccc3c2O[C@@H](CN(C)Cc2ccc(C(F)(F)F)cc2)[C@H](C)CN([C@@H](C)CO)C3=O)cc1 | 0 | 0 | 0 | - | - | - | -
C[C@@H]1CN([C@@H](C)CO)C(=O)c2cc(NS(=O)(=O)c3ccc(Cl)cc3)ccc2O[C@@H](C)CCCCO[C@@H]1CN(C)Cc1ccc(C(F)(F)F)cc1 | 0 | 96 | 0 | 0 | 116 | 0 | 93
COc1ccc(S(=O)(=O)N2CCCCN3[C@H](CO)[C@@H](c4ccc(C#CC5CC5)cc4)[C@@H]3C2)cc1 | 0 | 117 | 0 | 109 | 0 | 0 | 55
O=C(c1cnccn1)N1CC[C@@H]2[C@H]1c1cc(-c3ccccc3F)ccc1N[C@@H]2CO | 0 | 100 | 0 | 107 | 0 | 0 | 44
C[C@@H]1CCCCO[C@H](CN(C)C(=O)Nc2ccc(C(F)(F)F)cc2)[C@@H](C)CN([C@H](C)CO)C(=O)c2cc(N(C)C)ccc2O1 | 0 | 0 | 0 | - | - | - | -
COc1ccc(C#Cc2ccc3c(c2)[C@@H]2[C@@H](CCN2S(=O)(=O)c2ccccc2C)[C@@H](CO)N3)cc1 | 0 | 97.3 | 0 | 109.0 | 0 | 0 | 55.3
COc1ccccc1NC(=O)N1CC(=O)N2[C@H](CO)[C@@H](c3ccc(-c4ccccc4)cc3)[C@H]2C1 | 0 | - | 0 | - | - | - | -
Cc1noc(C)c1S(=O)(=O)Nc1ccc2c(c1)C(=O)N([C@H](C)CO)C[C@H](C)[C@H](CN(C)S(=O)(=O)c1ccc(F)cc1)O2 | 0 | 0 | 0 | - | - | - | -
CCNC(=O)C[C@H]1CC[C@H]2[C@H](COc3ccc(NC(=O)Nc4ccc(Cl)cc4)cc3C(=O)N2C)O1 | 0 | 0 | 0 | - | - | - | -
C[C@@H]1CCCCO[C@H](CN(C)Cc2ccc3c(c2)OCO3)[C@H](C)CN([C@H](C)CO)C(=O)c2cc(NC(=O)c3ccncc3)ccc2O1 | 0 | 114 | 0 | 102 | 0 | 0 | 0
C[C@@H]1CCCCO[C@@H](CN(C)Cc2ccncc2)[C@H](C)CN([C@@H](C)CO)C(=O)c2cc(NS(=O)(=O)c3ccc(F)cc3)ccc2O1 | 0 | - | 0 | - | - | - | -
C[C@@H]1CN([C@H](C)CO)C(=O)c2cc(NC(=O)c3ccccc3)ccc2O[C@@H](C)CCCCO[C@H]1CN(C)Cc1ccc(C(=O)O)cc1 | 0 | 0 | 0 | - | - | - | -
O=C(C1CC1)N1CCCCN2[C@@H](CO)[C@H](c3ccc(C#CC4CC4)cc3)[C@@H]2C1 | 0 | 103 | 0 | 0 | 0 | 0 | 52
COc1cccc(CN(C)C[C@@H]2OCc3cn(nn3)CCCC(=O)N([C@H](C)CO)C[C@@H]2C)c1 | - | 0 | 0 | - | - | - | -
CO[C@H]1CN(C)C(=O)c2cc(NC(C)=O)ccc2OC[C@H](C)N(Cc2cncnc2)C[C@@H]1C | - | 0 | 0 | - | - | - | -
SMILES | C diff HTS | T cruzi growth-1 | Pf Dd2 growth | T cruzi growth-2 | T cruzi growth-3 | NIH3T3 tox | NIH3T3 tox 2
C[C@@H]1CN([C@@H](C)CO)S(=O)(=O)c2ccc(-c3ccccc3F)cc2O[C@H]1CN(C)Cc1ccncc1 | 0 | 116 | 0 | 0 | 97 | 65 | 101
C[C@H](CO)N1C[C@H](C)[C@H](CN(C)S(C)(=O)=O)Oc2ccc(NC(=O)CCC(F)(F)F)cc2CC1=O | 0 | 0 | 0 | - | - | - | -
C[C@@H]1CN([C@@H](C)CO)C(=O)c2cc(NC(=O)Nc3cccc4ccccc34)ccc2O[C@@H](C)CCCCO[C@H]1CN(C)Cc1ccc2c(c1)OCO2 | - | 121 | 0 | 106 | 0 | 0 | 105
C[C@@H]1CN([C@H](C)CO)C(=O)Cc2cc(NC(=O)C3CCCCC3)ccc2O[C@H]1CN(C)C(=O)NC1CCCCC1 | 0 | 0 | 0 | - | - | - | -
C[C@@H]1CN([C@@H](C)CO)C(=O)c2cc(C#CC3CCCCC3)cnc2O[C@@H]1CN(C)S(=O)(=O)c1ccccc1 | 0 | 111 | 0 | 108 | 0 | 0 | 94
CC(C)NC(=O)N(C)C[C@H]1Oc2ccc(NC(=O)CCN3CCOCC3)cc2C(=O)N([C@@H](C)CO)C[C@H]1C | 0 | 0 | 0 | - | - | - | -
Cc1noc(C)c1S(=O)(=O)Nc1ccc2c(c1)C(=O)N([C@H](C)CO)C[C@@H](C)[C@@H](CN(C)S(=O)(=O)c1cccs1)O2 | 0 | 0 | 0 | - | - | - | -
